± gives the standard deviation of the averaged measurements.

Test [1] has as its system MDA-MB-231. The test can be described thus: cell viability relative to vehicle unstimulated control (fraction); higher = more viable cells. The following applies: pre-treatment time: 18 h then 24 h IFNg/TNF.
The test system of test [2] is MDA-MB-231. In words: kynurenine production, fold change vs DMSO IFNg/TNF control; higher = more kynurenine produced (less inhibition). The following applies: pre-treatment time: 18 h then 24 h IFNg/TNF. A digest of the protocol:
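MDA-MB-231 cells were seeded in 96-well plates at 7 × 10^4/well and, 24 h later, pre-treated for 18 h with each natural product in 0.1% DMSO. They were then stimulated for 24 h at 37°C with IFNγ (1 U/ml) and TNF (6.25 ng/ml). Supernatants were treated with trichloroacetic acid and p-dimethylaminobenzaldehyde and read at 492 nm against 0–100 μM standards. Kynurenine production is expressed as fold change over cytokine-stimulated vehicle wells on the same plate and, in the first screening round, averaged across duplicate plates.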
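Throughout, for cell viability relative to vehicle unstimulated control: viability of the cells left after supernatant collection, read with Deep Blue dye added for 4 h, as absorbance at 570 nm minus 600 nm.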

For the compound `CC1(C)CC[C@]2(C(=O)O[C@@H]3O[C@H](CO)[C@@H](O)[C@H](O)[C@H]3O)CC[C@]3(C)C(=CC[C@@H]4[C@@]5(C)CC[C@H](O[C@@H]6O[C@H](C(=O)O)[C@@H](O)[C@H](O)[C@H]6O)C(C)(C)[C@@H]5CC[C@]43C)[C@@H]2C1` [Chikusetsusaponin Iva] (compound dose: 10 uM), in the test with MDA-MB-231 [1], the cell viability amounted to 0.986 ± 0.01. Also, the kynurenine production in the test on MDA-MB-231 [2] came to 0.788 ± 0.14.

With `C=C(C)[C@@H]1CCC2=CC(=O)C[C@@H](C)[C@]2(C)C1` [Nootkatone] (compound dose: 10 uM), the cell viability with MDA-MB-231 [1] was 0.9333 ± 0.0022. Further, in the test with MDA-MB-231 [2], the kynurenine production was found to be 0.932 ± 0.073.

`CC1CCC2(O)C(C)(C)C3CCC2(C)C1C3` (stereo not drawn) [Patchouli alcohol] (compound dose: 10 uM): the cell viability with MDA-MB-231 [1] was 0.994 ± 0.013. The kynurenine production in the test on MDA-MB-231 [2] was 1.04 ± 0.064.

On to `CN1CCC[C@@H]1CC(=O)C[C@@H]1CCCN1C` [Cuscohygrine] (compound dose: 10 uM), for which the cell viability in the test with MDA-MB-231 [1] was 0.977 ± 0.14. In addition, in the test on MDA-MB-231 [2], the kynurenine production worked out at 0.962 ± 0.027.

As for `CC(C)=CCCC1(C)CCC2(C)C3CCC4(C)C(C)C(=O)CCC4C3(C)CCC2(C)C1` (stereo not drawn) [Shionone] (compound dose: 10 uM), the cell viability in the test on MDA-MB-231 [1] is 1.02 ± 0.0034. Also, the kynurenine production with MDA-MB-231 [2] amounted to 0.776 ± 0.11.

As to `CC(=O)O[C@@H]1C[C@@]23C[C@@]24CC[C@H](O[C@@H]2OC[C@H](O)[C@H](O)[C@H]2O)C(C)(C)[C@@H]4CC[C@H]3[C@]2(C)[C@@H](O)[C@]34O[C@H](C[C@@H](C)[C@@H]3[C@@]12C)[C@@H](C(C)(C)O)O4` [Cimiracemoside D] (compound dose: 10 uM), the cell viability in the test with MDA-MB-231 [1] is 1.02 ± 0.086. Besides, the kynurenine production in the test on MDA-MB-231 [2] was found to be 1.16 ± 0.22.

Take `C=CCC(=NOS(=O)(=O)O)S[C@@H]1O[C@H](CO)[C@@H](O)[C@H](O)[C@H]1O` (stereo in doubt) [Sinigrin] (compound dose: 10 uM): the cell viability in the test with MDA-MB-231 [1] is 0.933 ± 0.014. Further, the kynurenine production with MDA-MB-231 [2] is 1.04 ± 0.14.

For the compound `C[C@H](CC[C@@H](O)C(C)(C)O)[C@H]1CC[C@@]2(C)[C@@H]3CC=C4[C@@H](CC[C@H](O[C@@H]5O[C@H](CO)[C@@H](O)[C@H](O)[C@H]5O)C4(C)C)[C@]3(C)[C@H](O)C[C@]12C` [Mogroside I E1] (compound dose: 10 uM), in the test with MDA-MB-231 [1], the cell viability is 0.906 ± 0.15. Further, the kynurenine production in the test on MDA-MB-231 [2] amounted to 0.981 ± 0.35.

`C=C(C)[C@@H]1CC[C@]2(C(=O)O)CC[C@]3(C)[C@H](CC[C@@H]4[C@@]5(C)CC[C@H](OC(=O)CC(C)(C)C(=O)O)C(C)(C)[C@@H]5CC[C@]43C)[C@@H]12` [Bevirimat] (compound dose: 10 uM): the cell viability in the test on MDA-MB-231 [1] was 1.018 ± 0.0069. In addition, in the test on MDA-MB-231 [2], the kynurenine production is 0.778 ± 0.15.

Take `O=C(O)C1=CO[C@@H](O[C@@H]2O[C@H](CO)[C@@H](O)[C@H](O)[C@H]2O)[C@@H]2C(CO)=C[C@H](O)[C@H]12` [Deacetylasperulosidic acid] (compound dose: 10 uM): the cell viability with MDA-MB-231 [1] stood at 1.01 ± 0.024. In addition, the kynurenine production in the test with MDA-MB-231 [2] came to 1.07 ± 0.041.

In the case of `C=C(C)C1CC=C(C)[C@@H](O)C1` (stereo partly drawn) [Carveol] (compound dose: 10 uM), in the test with MDA-MB-231 [1], the cell viability amounted to 1.07 ± 0.081. Besides, in the test on MDA-MB-231 [2], the kynurenine production came to 0.801 ± 0.38.

Take `C=C1C(=O)[C@@]23[C@@H]4OC5O[C@@]2(O)[C@@H](O)[C@@H]2C(C)(C)CC[C@@H](O)[C@]52[C@@H]3CC[C@@H]14` [Ponicidin] (compound dose: 10 uM): the cell viability with MDA-MB-231 [1] amounted to 0.9 ± 0.21. For the same compound, the kynurenine production with MDA-MB-231 [2] is 0.404 ± 0.15.

On to `C=C1C(=O)O[C@H]2[C@H]1CC/C(C)=C/CC[C@@]1(C)O[C@@H]21` [Parthenolide] (compound dose: 10 uM), for which the cell viability in the test with MDA-MB-231 [1] amounted to 0.933 ± 0.034. For the same compound, in the test on MDA-MB-231 [2], the kynurenine production turned out to be 0.309 ± 0.064.

On to `C[C@@H]1C[C@@H]2O[C@@]3(O[C@@H]2C(C)(C)O)[C@H](O)[C@@]2(C)[C@@H]4CC[C@H]5C(C)(C)[C@@H](O)CC[C@@]56C[C@@]46CC[C@]2(C)[C@@H]13` [Cimigenol] (compound dose: 10 uM), for which the cell viability with MDA-MB-231 [1] worked out at 1.03 ± 0.066. Besides, the kynurenine production with MDA-MB-231 [2] came to 0.778 ± 0.31.

As for `C=CC(C)(O)CCC=C(C)CCC=C(C)C` (mixture of isomers) [Nerolidol] (compound dose: 10 uM), the cell viability in the test on MDA-MB-231 [1] came out at 1.01 ± 0.043. The kynurenine production in the test on MDA-MB-231 [2] stood at 0.798 ± 0.2.

For the compound `C=C(C)[C@@H]1CC=C(CO)CC1` [Perillyl alcohol] (compound dose: 10 uM), the cell viability in the test with MDA-MB-231 [1] amounted to 1.036 ± 0.0039. Besides, in the test on MDA-MB-231 [2], the kynurenine production was 0.905 ± 0.13.

As to `C=C1C(=O)O[C@@H]2[C@H]3C(C)=CC[C@@]34O[C@@]4(C)CC[C@@H]12` [Arglabin] (compound dose: 10 uM), the cell viability in the test on MDA-MB-231 [1] came to 1.01 ± 0.041. Moreover, in the test with MDA-MB-231 [2], the kynurenine production is 0.822 ± 0.039.

Regarding `C=C[C@]1(C)CC[C@@H](C(=C)C)C[C@H]1C(=C)C` [β-Elemene] (compound dose: 10 uM), the cell viability with MDA-MB-231 [1] is 0.939 ± 0.071. Moreover, the kynurenine production in the test with MDA-MB-231 [2] worked out at 0.8 ± 0.11.

On to `C=C1C(=O)O[C@@H]2/C=C(\C)CC/C=C(\C)CC[C@@H]12` [Costunolide] (compound dose: 10 uM), for which the cell viability with MDA-MB-231 [1] worked out at 1.03 ± 0.059. In the test with MDA-MB-231 [2], the kynurenine production was determined as 0.474 ± 0.063.

The record behind these values is the supplement of paper PMC13094657.
